Reference: PubChem BioAssay AID1159580 (chemical genetic matrix, 2015)
“And” between values parts separate entries of the source, which are not always exact repeats. Equal entries are not always repeated. In all, about 5,500 compounds went through this assay and about 2,000 (36%) were called active. Another 18% or so got no clear call; they are omitted. No stated cut-off is given here; in the data, active means normalized growth mostly below about 0.91 (no sharp cut-off); inconclusive means no clear call, values can overlap the other calls; inactive means mostly above about 0.92. The list shows a part of the results.

Test: chemical genetic growth profiling, strain panel (AID 1159580);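 further: tested at 20 µM; growth read once vehicle control cultures reached saturation at 30 °C; 1 = growth at the plate median or of vehicle wells; lower values mean less growth of the strain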
Conditions: S. cerevisiae deletion strains, growth OD

Measured: normalized growth

CC(C)N(CCC(C(N)=O)(c1ccccc1)c1ccccn1)C(C)C (stereo unspecified)
inactive: locus YAL013W, strain DEP1, hits give low values 0.959 | locus YAL040C, strain CLN3, hits give low values 0.969 and 1.02 | locus YBR021W, strain FUR4, hits give low values 0.984 | locus YBR229C, strain ROT2, hits give low values 0.998 | locus YCL029C, strain bik1, hits give low values 0.963 | locus YCL061C, strain MRC1 (second series), hits give low values 0.993 and 1.01 | locus YDL005C, strain med2, hits give low values 0.937 | locus YDL035C, strain GPR1, hits give low values 1.04 | locus YDL074C, strain BRE1, hits give low values 0.976 | locus YDL101C, strain DUN1, hits give low values 0.988 | locus YDL185W, strain tfp1, hits give low values 0.971 | locus YDL192W, strain arf1, hits give low values 0.995 | locus YDR101C, strain arx1, hits give low values 0.983 | locus YDR150W, strain NUM1, hits give low values 0.989 and 1 and 1.01 | locus YDR162C, strain NBP2, hits give low values 1.01 | locus YDR318W, strain mcm21, hits give low values 0.998 | locus YDR363W, strain ESC2, hits give low values 0.982 and 0.999 | locus YDR388W, hits give low values 0.99 | locus YDR502C, strain sam2, hits give low values 0.992 | locus YEL061C, strain CIN8, hits give low values 0.996 | locus YER002W, strain NOP16, hits give low values 0.995 and 1 | locus YER110C, hits give low values 0.977 | locus YER155C, strain BEM2, hits give low values 0.989 | locus YER167W, strain BCK2, hits give low values 0.986 | locus YGL078C, strain dbp3, hits give low values 0.99 | locus YGL086W, strain mad1, hits give low values 1 | locus YGL248W, strain PDE1, hits give low values 0.98 | locus YGR078C, strain PAC10, hits give low values 0.99 and 1.04 | locus YGR135W, strain pre9, hits give low values 0.952 | locus YGR252W, strain gcn5, hits give low values 0.997 | locus YHR030C, strain SLT2, hits give low values 0.997 and 1 | locus YHR079C, strain IRE1 (second series), hits give low values 0.995 | locus YHR079C, strain IRE1, hits give low values 0.968 | locus YHR094C, strain hxt1, hits give low values 0.976 | locus YHR129C, strain ARP1, hits give low values 0.999 | locus YHR200W, strain rpn10, hits give low values 0.999 | locus YIL066C, strain RNR3, hits give low values 0.992 | locus YIL073C, strain SPO22, hits give low values 0.912 | locus YIL125W, strain kgd1, hits give low values 1 | locus YIR030C, strain dcg1, hits give low values 0.973 | locus YJL095W, strain BCK1, hits give low values 0.966 and 1.01 | locus YJL134W, strain LCB3, hits give low values 0.998 | locus YJL168C, strain set2, hits give low values 0.996 | locus YJL187C, strain SWE1 (second series), hits give low values 0.977 | locus YJR043C, strain POL32, hits give low values 1.05 | locus YJR066W, strain TOR1, hits give low values 0.994 | locus YJR075W, strain HOC1, hits give low values 1.02 | locus YKL009W, strain mrt4, hits give low values 0.97 | locus YKL068W, hits give low values 0.98 | locus YKL085W, strain MDH1 (second series), hits give low values 0.988 | locus YKL085W, strain MDH1, hits give low values 0.988 | locus YKR001C, strain vps1, hits give low values 0.988 | locus YLR039C, strain RIC1, hits give low values 0.972 | locus YLR058C, strain SHM2, hits give low values 0.979 | locus YLR102C, strain apc9, hits give low values 0.987 | locus YLR113W, strain HOG1, hits give low values 1.06 | locus YLR262C, strain YPT6, hits give low values 0.963 | locus YLR268W, strain sec22, hits give low values 0.999 | locus YLR330W, strain CHS5, hits give low values 0.989 | locus YLR342W, strain FKS1 (second series), hits give low values 1.02 | locus YLR371W, strain rom2, hits give low values 0.997 | locus YLR418C, strain cdc73, hits give low values 0.967 | locus YML016C, strain PPZ1, hits give low values 0.997 | locus YML032C, strain rad52, hits give low values 1.01 | locus YML124C, strain tub3, hits give low values 0.994 | locus YMR078C, strain ctf18, hits give low values 0.978 | locus YMR223W, strain ubp8, hits give low values 0.978 | locus YMR263W, strain SAP30, hits give low values 0.991 | locus YMR307W, strain GAS1, hits give low values 1.01 and 0.995 and 1.02 | locus YNL067W, strain RPL9B, hits give low values 0.973 | locus YNL128W, strain TEP1, hits give low values 1.02 and 0.999 | locus YNL153C, strain GIM3, hits give low values 0.983 and 1.03 | locus YNL175C, strain NOP13, hits give low values 0.978 and 1.02 | locus YNL183C, strain NPR1, hits give low values 1 | locus YNL197C, strain WHI3, hits give low values 1.01 and 0.977 | locus YNL224C, strain SQS1, hits give low values 0.978 and 1.01 | locus YNL233W, strain BNI4, hits give low values 0.972 | locus YNL250W, strain rad50, hits give low values 1.01 | locus YNL271C, strain bni1, hits give low values 0.996 | locus YNL298W, strain CLA4, hits give low values 0.997 | locus YNL307C, strain MCK1, hits give low values 0.999 | locus YNL322C, strain KRE1, hits give low values 0.977 and 1.02 | locus YNR052C, strain pop2, hits give low values 0.997 | locus YOL012C, strain htz1 0.863 | locus YOL147C, strain pex11, hits give low values 0.984 | locus YOR061W, strain CKA2, hits give low values 0.998 | locus YOR069W, strain VPS5, hits give low values 0.996 | locus YOR083W, strain WHI5 (second series), hits give low values 1 and 0.957 | locus YOR136W, strain idh2, hits give low values 1.01 | locus YOR144C, strain elg1, hits give low values 0.996 | locus YOR184W, strain ser1, hits give low values 0.995 | locus YOR231W, strain MKK1, hits give low values 1.02 | locus YOR316C, strain cot1, hits give low values 1 | locus YPL241C, strain CIN2, hits give low values 0.995 and 1.01 | locus YPL256C, strain CLN2, hits give low values 0.991 | locus YPR119W, strain clb2, hits give low values 0.997 | locus YPR141C, strain kar3, hits give low values 0.962 | locus YPR163C, strain tif3, hits give low values 0.989 | locus YPR167C, strain met16, hits give low values 1.01 | strain wtn01, hits give low values 0.996
active: locus YAL021C, strain ccr4, hits give low values 0.0708 | locus YAL026C, strain drs2, hits give low values 0.0629 | locus YAL030W, strain snc1, hits give low values 0.233 | locus YBL061C, strain skt5, hits give low values 0.15 | locus YBR009C, strain hhf1, hits give low values 0.103 | locus YBR023C, strain chs3, hits give low values 0.171 | locus YBR171W, strain sec66, hits give low values 0.0831 | locus YBR231C, strain swc5, hits give low values 0.0926 | locus YBR279W, strain paf1, hits give low values 0.0794 | locus YCL011C, strain gbp2, hits give low values 0.062 | locus YCL016C, strain dcc1, hits give low values 0.251 | locus YCL061C, strain MRC1, hits give low values 0.0703 | locus YCL069W, strain vba3, hits give low values 0.0939 | locus YCR088W, strain abp1, hits give low values 0.0673 | locus YDL040C, strain nat1, hits give low values 0.471 | locus YDR001C, strain nth1, hits give low values 0.0635 | locus YDR069C, strain doa4, hits give low values 0.0647 | locus YDR137W, strain rgp1, hits give low values 0.0968 | locus YDR159W, strain sac3, hits give low values 0.388 | locus YDR195W, strain ref2 0.12 | locus YDR297W, strain sur2, hits give low values 0.0705 | locus YDR334W, strain swr1, hits give low values 0.0666 | locus YDR335W, strain msn5, hits give low values 0.0613 | locus YDR392W, strain spt3, hits give low values 0.112 | locus YEL003W, strain gim4, hits give low values 0.0565 | locus YEL037C, strain rad23, hits give low values 0.0584 | locus YEL061C, strain CIN8 (second series), hits give low values 0.0634 | locus YER015W, strain faa2, hits give low values 0.0627 | locus YER016W, strain bim1, hits give low values 0.0943 | locus YER111C, strain swi4, hits give low values 0.082 | locus YER155C, strain BEM2 (second series), hits give low values 0.1 | locus YFR010W, strain ubp6, hits give low values 0.0698 | locus YGL167C, strain pmr1, hits give low values 0.563 | locus YGL173C, strain kem1, hits give low values 0.114 | locus YGL227W, strain vid30, hits give low values 0.0631 | locus YGL240W, strain doc1, hits give low values 0.129 | locus YGL253W, strain hxk2, hits give low values 0.0581 | locus YHR013C, strain ard1, hits give low values 0.114 | locus YHR027C, strain rpn1, hits give low values 0.0639 | locus YHR142W, strain chs7, hits give low values 0.0788 | locus YJL092W, strain hpr5, hits give low values 0.0644 | locus YJL095W, strain BCK1 (second series), hits give low values 0.17 | locus YJL115W, strain asf1, hits give low values 0.0925 | locus YJL129C, strain trk1, hits give low values 0.0869 | locus YJL154C, strain vps35, hits give low values 0.0659 | locus YJL164C, strain tpk1, hits give low values 0.13 | locus YJL166W, strain qcr8, hits give low values 0.0729 | locus YJL187C, strain SWE1, hits give low values 0.468 | locus YKL160W, strain elf1, hits give low values 0.139 | locus YKR026C, strain gcn3, hits give low values 0.441 | locus YKR091W, strain srl3, hits give low values 0.559 | locus YLL001W, strain dnm1, hits give low values 0.0623 | locus YLL026W, hits give low values 0.0653 | locus YLL041C, strain sdh2, hits give low values 0.411 | locus YLR027C, strain aat2, hits give low values 0.0601 | locus YLR221C, strain rsa3, hits give low values 0.0673 | locus YLR258W, strain gsy2, hits give low values 0.0927 | locus YLR262C, strain YPT6 (second series), hits give low values 0.0974 | locus YLR320W, strain mms22, hits give low values 0.104 | locus YLR342W, strain FKS1, hits give low values 0.0913 | locus YLR357W, strain rsc2, hits give low values 0.133 | locus YLR370C, strain arc18, hits give low values 0.0613 | locus YLR384C, strain iki3, hits give low values 0.0647 | locus YML120C, strain ndi1, hits give low values 0.0595 | locus YMR058W, strain fet3, hits give low values 0.0623 | locus YMR125W, strain sto1, hits give low values 0.309 | locus YMR129W, hits give low values 0.0614 | locus YMR205C, strain PFK2, hits give low values 0.193 | locus YMR231W, strain pep5, hits give low values 0.095 | locus YNL071W, strain lat1, hits give low values 0.0658 | locus YNL209W, strain ssb2, hits give low values 0.0612 | locus YNL248C, strain rpa49, hits give low values 0.0783 | locus YNL322C, strain KRE1 (second series), hits give low values 0.0713 | locus YNR049C, strain mso1, hits give low values 0.0601 | locus YOR001W, strain rrp6, hits give low values 0.0692 | locus YOR070C, strain gyp1, hits give low values 0.0654 | locus YOR080W, strain dia2, hits give low values 0.0699 | locus YOR083W, strain WHI5, hits give low values 0.227 | locus YOR106W, strain vam3, hits give low values 0.0676 | locus YOR265W, strain rbl2, hits give low values 0.0664 | locus YOR270C, strain vph1, hits give low values 0.0928 | locus YOR290C, strain snf2, hits give low values 0.0671 | locus YPL051W, strain arl3, hits give low values 0.0788 | locus YPL078C, strain atp4, hits give low values 0.0695 | locus YPL106C, strain sse1, hits give low values 0.117 | locus YPL240C, strain hsp82, hits give low values 0.278
